Reference: PubChem BioAssay (NCI)
The panel holds about 83,000 compounds, 20% with a hit somewhere; the sample as a whole holds those more often.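 Single-dose data. Exposure time 48 hours. Values below 10 considered active.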 Values without a mark were called inactive. Active and inactive are the calls of the source.

The molecules below were run on HL-60(TB) leukemia (assay: NCI-60 one-dose screen, 48 h (100 = growth as untreated, 0 = no growth, -100 = all killed)). Settings: 10 µM unless noted.

Q: With `COCCOC(C)C(/C=N/NC(N)=S)=N/NC(N)=S` (stereo not given) as the molecule, how does the growth read?
A: Its growth is 81.6%.

Q: `Cc1ccc2c(c1)=C/C(=C\c1cc(-c3ccccc3)[nH]c1O)C(=O)N=2` was tested. Which growth did it give?
A: Its growth is -4.3% (active).

Q: For `Nc1c(-c2nc3ccc(Br)cc3c(=O)[nH]2)nnn1-c1ccccc1`, which growth is on record?
A: Its growth is 103%.

Q: For `O=C(Nc1ccc(Br)c(Cl)c1)c1cc(F)ccc1O`, which growth is on record?
A: Its growth is -33.4% (active).

Q: `Cc1n(Cc2ccc3ccccc3c2)cc[n+]1Cc1ccc2ccccc2c1` was tested. Which growth did it give?
A: The growth was -38.1% (active).

Q: For `CCN(CC)C12CCCCC1(C)C(C#N)(C#N)C(C#N)=C(N)O2` (stereo not given), which growth is on record?
A: The growth was 72.5%.

Q: With `CCCCn1c(-c2cccc(OC)c2)nc2cc(OC)c(OC)cc2c1=O` as the molecule, how does the growth read?
A: Its growth is 78.3%.

Q: `CC(C)(C)CC(C)(C)NC(=O)Nc1ncccc1OCc1ccccc1` was tested. Which growth did it give?
A: Its growth is 90.5%.

Q: Which growth does the source give for `c1ccc(CCCCc2ccc3ccccc3n2)cc1` here?
A: Its growth is 102%.

Q: How did the growth turn out when `COc1cc2c(cc1OCCCCCCN1CCN(CC(=O)Nc3ccc(Cl)cc3C(=O)c3ccccc3Cl)CC1)N=CC1CCCN1C2=O` (stereo not given) was run?
A: The growth was -85.8% (active).

Q: How did the growth turn out when `CCCCCCCCCCCCC1C/C=C\CCCC(=O)O1` (stereo not given) was run?
A: Its growth is 88.4%.

Q: `S=c1ssnc1-c1cccs1` was tested. Which growth did it give?
A: Its growth is 95.1%.

Q: How did the growth turn out when `CNC(=O)c1cc(Oc2ccc3c(c2)sc2nc(-c4ccc(NC(=O)Nc5ccc(Cl)c(C(F)(F)F)c5)cc4)cn23)ccn1` was run?
A: The growth was 32.2%.

Q: Which growth does the source give for `Nc1ccc(S(=O)(=O)Nc2cc(I)cc(I)c2)cc1` here?
A: Its growth is -75% (active).

Q: For `C=C1C(=O)O[C@@H]2[C@H]3[C@H](COC(C)=O)[C@@H](OC(C)=O)C[C@H]3C(=C)[C@@H](O)C[C@@H]12`, which growth is on record?
A: Its growth is 78.9%.

Q: Which growth does the source give for `COc1cc(/C=C/C(=O)c2cc(-c3ccc(C(F)(F)F)cc3)ccc2O)cc(OC)c1OC` here?
A: The growth was 13.9%.

Q: How did the growth turn out when `CC(=O)OCC1CCC(COC(C)=O)CC1` (stereo not given) was run?
A: Its growth is 85.5%.

Q: Which growth does the source give for `CC(=O)N(O)c1ccc(/C=C/c2ccccc2)cc1` here?
A: The growth was 23.4%.

Q: Which growth does the source give for `C=CCn1c(SCC(=O)Nc2ccc(C(=O)/C=C/c3cc(OC)c(OC)c(OC)c3)cc2)nnc1-c1cc(-c2ccc(OC)cc2)nc2ccccc12` here?
A: The growth was 96.4%.

Q: How did the growth turn out when `O=C(N/N=C\c1ccccc1S(=O)(=O)O)N/N=C/c1ccccc1S(=O)(=O)O` was run?
A: Its growth is 91.7%.

Q: Which growth does the source give for `CCOC(=O)c1c(NC(=O)CSc2n[nH]c3nc4ccccc4n23)sc(CC)c1C` here?
A: Its growth is 97.9%.

Q: How did the growth turn out when `COCc1nc(NS(=O)(=O)c2ccc(N)cc2)nc(C)c1Br` was run?
A: The growth was 114%.

Q: With `Cc1c(O)cc(-c2cnc(Nc3ccccc3)s2)c(O)c1C` as the molecule, how does the growth read?
A: The growth was 101%.

Q: Which growth does the source give for `O=P(O)(O)OCC1OC(n2cnc3c(NCc4ccco4)ncnc32)C(O)C1O` (stereo not given) here?
A: Its growth is -6.93% (active).

Q: With `O=c1[nH]c2ccccc2cc1-c1nnc(Cc2ccccc2)o1` as the molecule, how does the growth read?
A: The growth was 27.1%.

Q: `O=S(=O)(NCCCNc1nccc(-c2c(-c3ccc(F)c(O)c3)nc3sccn23)n1)c1ccc(F)cc1` was tested. Which growth did it give?
A: Its growth is -54.8% (active).

Q: `Nc1nc(Nc2ccc([N+](=O)[O-])cc2O)nc(C(Cl)(Cl)Cl)n1` was tested. Which growth did it give?
A: Its growth is 6.38% (active).

Q: `CC1CCC(C(C)C)C(NNC(N)=O)C1` (stereo not given) was tested. Which growth did it give?
A: The growth was 108%.

Q: For `CCOC(=O)c1ccc(NC(C)=O)o1`, which growth is on record?
A: The growth was 80.6%.

Q: `O=C(C1=Cc2cc3ccccc3n2Cc2cnnn21)c1ccc(F)cc1` was tested. Which growth did it give?
A: Its growth is 98%.

Q: For `COc1ccc(C2(O)CCCCC2)cc1`, which growth is on record?
A: Its growth is 95.6%.

Q: For `C[C@H]1[C@H](C)CC[C@]2(C(=O)O)CC[C@]3(C)C(=CC[C@@H]4[C@@]5(C)C[C@@H](Cc6cn([C@@H]7O[C@H](CO)[C@@H](O)[C@H](O)[C@H]7O)nn6)[C@H](O)C(C)(C)[C@@H]5CC[C@]43C)[C@H]12`, which growth is on record?
A: The growth was 91%.

Q: Which growth does the source give for `COc1ccc(/C(C)=C(\c2ccc(Cl)cc2)c2ccc(OCCN3CCCC3)cc2)cc1` here?
A: The growth was 37.9%.

Q: `O=C(COc1ccc(/C=C2\COc3ccccc3C2=O)cc1)Nc1nccs1` was tested. Which growth did it give?
A: The growth was -11.4% (active).

Q: With `CC[C@H](Nc1nc(N)nc(C2CC2)c1C#N)c1nc2cccc(NCc3ccc(C(=O)NO)cc3)c2c(=O)n1-c1ccccc1` as the molecule, how does the growth read?
A: Its growth is -19.3% (active).

Q: For `CCOC(=O)C1CN(Cc2ccccc2)C(=O)C1=O` (stereo not given), which growth is on record?
A: Its growth is 7.35% (active).

Q: With `Cc1nc(-c2ccc(Cl)cc2)ccc1NC(=O)Nc1cccc(C(F)(F)F)c1` as the molecule, how does the growth read?
A: Its growth is 79.7%.

Q: With `COc1ccc(-c2n/c(=C\c3c(O)[nH]c4ccccc34)cc3c2=Nc2ccccc2-3)cc1` as the molecule, how does the growth read?
A: The growth was -19.1% (active).

Q: How did the growth turn out when `O=C(N/N=C/c1ccc([N+](=O)[O-])cc1)c1ccc(Br)o1` was run?
A: Its growth is 123%.

Q: How did the growth turn out when `COc1c(NC[C@H]2OC(O)[C@H](O)[C@@H](O)[C@@H]2O)c(=O)c1=O` (stereo not given in full) was run?
A: The growth was 114%.
